Holding throughout (assay): DAPPL (digital affinity profiling via proximity ligation, sequencing); 10 mM Tris-HCl pH 7.5, 50 mM NaCl, 1 mM DTT, 4% glycerol, room temperature, 30 min; GST-TFs on glutathione beads, 16-mer random dsDNA library, 0.1% formaldehyde crosslink after washing; high values mean tight binding
For one test, the target named is T1, FLI1 (Homo sapiens, UniProt Q01543 1-452).
T1 sequence: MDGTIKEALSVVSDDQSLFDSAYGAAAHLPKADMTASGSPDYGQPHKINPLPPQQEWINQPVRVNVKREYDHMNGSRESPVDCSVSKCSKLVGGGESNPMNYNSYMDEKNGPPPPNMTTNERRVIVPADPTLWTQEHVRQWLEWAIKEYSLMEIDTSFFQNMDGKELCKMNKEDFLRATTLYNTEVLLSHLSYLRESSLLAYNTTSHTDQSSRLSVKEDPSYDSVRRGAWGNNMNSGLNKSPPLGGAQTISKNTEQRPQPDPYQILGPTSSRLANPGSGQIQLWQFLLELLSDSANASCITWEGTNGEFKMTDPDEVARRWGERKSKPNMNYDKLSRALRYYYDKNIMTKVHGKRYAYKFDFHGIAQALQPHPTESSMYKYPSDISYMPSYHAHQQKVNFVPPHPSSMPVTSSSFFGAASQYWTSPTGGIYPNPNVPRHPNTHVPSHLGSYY
As to conditions: protein: recombinant; tags: N-terminal GST; dsDNA, one strand shown. In short, it runs like this:
(§1)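 Beads coated with glutathione captured GST-fused human transcription factors that had been expressed in yeast, and the factors were then given DNA barcodes and pooled with a tag-only sample. The pools were incubated with 200 nmole of a random double-stranded 16-mer DNA library in Tris/NaCl/DTT/glycerol buffer for 30 min at room temperature, washed, crosslinked with 0.1% formaldehyde and proximity-ligated with BsaI/T4 ligase at 37 °C for 1 h. PCR amplification and Illumina NextSeq500 sequencing came last. Binding signal is each hexamer's read frequency for a factor divided by its frequency for the tag-only sample.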

The target of another test is T2, GABPA (Homo sapiens, UniProt Q06546 1-454).
T2 sequence: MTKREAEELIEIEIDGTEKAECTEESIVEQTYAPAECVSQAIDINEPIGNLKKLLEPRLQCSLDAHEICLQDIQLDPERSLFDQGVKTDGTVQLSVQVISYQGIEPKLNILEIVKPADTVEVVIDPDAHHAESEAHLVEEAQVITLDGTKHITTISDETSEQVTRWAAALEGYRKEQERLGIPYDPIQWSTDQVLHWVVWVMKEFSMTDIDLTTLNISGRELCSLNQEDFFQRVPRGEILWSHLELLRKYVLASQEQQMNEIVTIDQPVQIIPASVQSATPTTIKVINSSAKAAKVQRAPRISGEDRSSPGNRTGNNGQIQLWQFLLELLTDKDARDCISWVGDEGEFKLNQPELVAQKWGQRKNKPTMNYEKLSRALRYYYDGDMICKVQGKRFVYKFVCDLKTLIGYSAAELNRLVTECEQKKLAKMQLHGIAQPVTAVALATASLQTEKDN
To be noted: protein: recombinant; tags: N-terminal GST; dsDNA, one strand shown. Summed up:
as §1

A further test deals with T3, ERG (Homo sapiens, UniProt P11308 1-479).
T3 sequence: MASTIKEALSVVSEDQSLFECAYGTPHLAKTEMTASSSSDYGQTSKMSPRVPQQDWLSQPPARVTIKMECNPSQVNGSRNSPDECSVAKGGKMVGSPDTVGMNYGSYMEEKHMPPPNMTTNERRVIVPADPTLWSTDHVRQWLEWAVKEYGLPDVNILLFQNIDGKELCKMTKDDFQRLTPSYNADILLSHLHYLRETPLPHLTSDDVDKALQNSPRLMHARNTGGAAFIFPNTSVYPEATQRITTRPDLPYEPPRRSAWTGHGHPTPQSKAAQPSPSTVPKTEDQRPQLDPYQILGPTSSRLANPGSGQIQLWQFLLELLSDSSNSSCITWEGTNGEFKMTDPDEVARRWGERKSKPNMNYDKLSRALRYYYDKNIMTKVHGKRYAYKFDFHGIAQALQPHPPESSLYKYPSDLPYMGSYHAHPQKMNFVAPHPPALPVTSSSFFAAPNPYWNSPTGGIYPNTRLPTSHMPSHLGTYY
To be noted: protein: recombinant; tags: N-terminal GST; dsDNA, one strand shown. In short, it runs like this:
as §1

Another test deals with ELF1 (Homo sapiens, UniProt P32519 1-619). As to conditions: protein: recombinant; tags: N-terminal GST; dsDNA, one strand shown. In short, it runs like this:
as §1

In a further test the target is T4, EHF (Homo sapiens, UniProt Q9NZC4 1-300).
T4 sequence: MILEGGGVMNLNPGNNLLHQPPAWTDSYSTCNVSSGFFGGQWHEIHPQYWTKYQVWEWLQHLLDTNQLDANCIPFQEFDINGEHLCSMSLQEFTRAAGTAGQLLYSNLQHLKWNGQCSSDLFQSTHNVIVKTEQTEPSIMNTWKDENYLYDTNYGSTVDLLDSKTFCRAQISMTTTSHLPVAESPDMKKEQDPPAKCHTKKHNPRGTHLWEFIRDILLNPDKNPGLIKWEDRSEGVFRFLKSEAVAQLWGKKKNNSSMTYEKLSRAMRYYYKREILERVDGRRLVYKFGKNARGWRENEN
As to conditions: protein: recombinant; tags: N-terminal GST; dsDNA, one strand shown. In short, it runs like this:
as §1

A further test concerns the target SPI1 (Homo sapiens, UniProt P17947 1-270). As to conditions: protein: recombinant; tags: N-terminal GST; dsDNA, one strand shown. Summed up:
as §1

In a further test the target is SPIB (Homo sapiens, UniProt Q01892 1-262). As to conditions: protein: recombinant; tags: N-terminal GST; dsDNA, one strand shown. Summed up: as §1
A further test addresses T5, ELK3 (Homo sapiens, UniProt P41970 1-407).
T5 sequence: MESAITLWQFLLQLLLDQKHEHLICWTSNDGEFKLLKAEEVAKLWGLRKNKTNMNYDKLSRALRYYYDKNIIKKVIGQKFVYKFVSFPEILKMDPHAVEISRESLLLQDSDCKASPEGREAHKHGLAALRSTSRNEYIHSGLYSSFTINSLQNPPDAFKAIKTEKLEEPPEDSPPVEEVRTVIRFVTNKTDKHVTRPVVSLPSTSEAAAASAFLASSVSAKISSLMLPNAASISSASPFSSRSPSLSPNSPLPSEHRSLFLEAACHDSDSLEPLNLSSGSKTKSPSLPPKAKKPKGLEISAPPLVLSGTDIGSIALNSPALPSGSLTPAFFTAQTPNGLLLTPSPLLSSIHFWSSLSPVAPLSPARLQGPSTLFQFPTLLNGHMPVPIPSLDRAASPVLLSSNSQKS
To be noted: protein: recombinant; tags: N-terminal GST; dsDNA, one strand shown. Summed up:
as §1

The target of another test is T6, FEV (Homo sapiens, UniProt Q99581 1-238).
T6 sequence: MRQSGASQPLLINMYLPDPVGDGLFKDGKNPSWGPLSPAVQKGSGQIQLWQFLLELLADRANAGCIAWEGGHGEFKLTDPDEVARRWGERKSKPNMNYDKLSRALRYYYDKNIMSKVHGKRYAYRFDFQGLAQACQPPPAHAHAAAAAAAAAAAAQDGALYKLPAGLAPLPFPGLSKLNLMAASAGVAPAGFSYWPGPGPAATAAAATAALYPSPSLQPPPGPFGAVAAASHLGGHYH
As to conditions: protein: recombinant; tags: N-terminal GST; dsDNA, one strand shown. Summed up:
as §1

The target of a further test is ETV5 (Homo sapiens, UniProt P41161 1-510). As to conditions: protein: recombinant; tags: N-terminal GST; dsDNA, one strand shown. Summed up: as §1
In a further test the target is HSF1 (Homo sapiens, UniProt Q00613 1-529). To be noted: protein: recombinant; tags: N-terminal GST; chain copies: 3; dsDNA, one strand shown. In short, it runs like this: as §1
The target in a further test is T7, SPIC (Homo sapiens, UniProt Q8N5J4 1-248).
T7 sequence: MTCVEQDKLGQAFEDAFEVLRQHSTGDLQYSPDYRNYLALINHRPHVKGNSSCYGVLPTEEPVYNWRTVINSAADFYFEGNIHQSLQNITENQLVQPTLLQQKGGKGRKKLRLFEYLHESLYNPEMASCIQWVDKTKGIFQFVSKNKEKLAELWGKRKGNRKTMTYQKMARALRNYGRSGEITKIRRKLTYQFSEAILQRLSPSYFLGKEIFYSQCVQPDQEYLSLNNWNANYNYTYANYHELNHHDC
To be noted: protein: recombinant; tags: N-terminal GST; dsDNA, one strand shown. In short, it runs like this: as §1

A further test addresses ELF4 (Homo sapiens, UniProt Q99607 1-663). To be noted: protein: recombinant; tags: N-terminal GST; dsDNA, one strand shown. In short, it runs like this: as §1
The next test addresses T8, ELK4 (Homo sapiens, UniProt P28324-2 1-405).
T8 sequence: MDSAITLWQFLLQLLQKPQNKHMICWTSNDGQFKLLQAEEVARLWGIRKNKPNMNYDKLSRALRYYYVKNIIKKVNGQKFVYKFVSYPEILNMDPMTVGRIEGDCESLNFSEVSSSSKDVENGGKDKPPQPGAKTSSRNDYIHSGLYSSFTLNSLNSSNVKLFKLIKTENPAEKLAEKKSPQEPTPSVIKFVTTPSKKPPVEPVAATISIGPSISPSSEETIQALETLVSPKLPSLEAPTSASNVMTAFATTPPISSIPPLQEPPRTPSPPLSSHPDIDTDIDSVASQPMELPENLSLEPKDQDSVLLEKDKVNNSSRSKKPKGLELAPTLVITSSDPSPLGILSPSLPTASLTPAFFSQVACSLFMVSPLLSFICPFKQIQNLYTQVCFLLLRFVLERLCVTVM
As to conditions: protein: recombinant; tags: N-terminal GST; dsDNA, one strand shown. In short, it runs like this: as §1

The next test has as its target T9, ETV2 (Homo sapiens, UniProt O00321 1-342).
T9 sequence: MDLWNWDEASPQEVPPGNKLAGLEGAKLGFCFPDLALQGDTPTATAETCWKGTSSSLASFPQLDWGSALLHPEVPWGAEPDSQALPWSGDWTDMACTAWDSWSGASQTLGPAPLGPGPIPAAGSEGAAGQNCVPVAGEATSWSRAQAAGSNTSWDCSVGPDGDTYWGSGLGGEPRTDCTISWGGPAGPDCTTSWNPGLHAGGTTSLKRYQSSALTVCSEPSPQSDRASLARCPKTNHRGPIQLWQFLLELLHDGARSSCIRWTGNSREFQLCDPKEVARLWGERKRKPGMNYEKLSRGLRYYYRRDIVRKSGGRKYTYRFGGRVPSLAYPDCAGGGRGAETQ
To be noted: protein: recombinant; tags: N-terminal GST; dsDNA, one strand shown. Summed up: as §1

For a further test, the target named is T10, ELF3 (Homo sapiens, UniProt P78545 1-371).
T10 sequence: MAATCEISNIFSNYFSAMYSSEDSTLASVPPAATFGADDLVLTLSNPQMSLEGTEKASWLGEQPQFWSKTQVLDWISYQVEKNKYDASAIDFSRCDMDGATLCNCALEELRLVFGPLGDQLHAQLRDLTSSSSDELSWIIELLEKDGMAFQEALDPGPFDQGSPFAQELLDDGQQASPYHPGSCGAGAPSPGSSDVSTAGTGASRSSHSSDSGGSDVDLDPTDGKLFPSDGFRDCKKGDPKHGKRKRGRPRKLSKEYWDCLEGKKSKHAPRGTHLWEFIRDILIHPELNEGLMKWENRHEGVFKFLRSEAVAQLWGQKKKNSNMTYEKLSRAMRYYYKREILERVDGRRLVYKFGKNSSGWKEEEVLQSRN
To be noted: protein: recombinant; tags: N-terminal GST; dsDNA, one strand shown. In short, it runs like this: as §1

The next test addresses CRX (Homo sapiens, UniProt O43186 1-299). To be noted: protein: recombinant; tags: N-terminal GST; dsDNA, one strand shown. Summed up: as §1
In the next test the target is ETV1 (Homo sapiens, UniProt P50549 1-477). As to conditions: protein: recombinant; tags: N-terminal GST; dsDNA, one strand shown. In short, it runs like this:
as §1

The values below come from publication PMC7862700, “An all-to-all approach to the identification of sequence-specific readers for epigenetic DNA modifications on cytosine”.

SPIB, sequence (Q01892 whole entry): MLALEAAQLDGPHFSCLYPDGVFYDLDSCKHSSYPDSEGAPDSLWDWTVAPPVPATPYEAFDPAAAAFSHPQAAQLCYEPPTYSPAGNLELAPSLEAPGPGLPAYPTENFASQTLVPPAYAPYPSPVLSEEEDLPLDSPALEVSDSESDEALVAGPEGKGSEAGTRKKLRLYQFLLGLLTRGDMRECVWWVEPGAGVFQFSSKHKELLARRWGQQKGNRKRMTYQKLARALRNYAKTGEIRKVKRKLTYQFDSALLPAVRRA
ELF1, sequence (P32519 whole entry): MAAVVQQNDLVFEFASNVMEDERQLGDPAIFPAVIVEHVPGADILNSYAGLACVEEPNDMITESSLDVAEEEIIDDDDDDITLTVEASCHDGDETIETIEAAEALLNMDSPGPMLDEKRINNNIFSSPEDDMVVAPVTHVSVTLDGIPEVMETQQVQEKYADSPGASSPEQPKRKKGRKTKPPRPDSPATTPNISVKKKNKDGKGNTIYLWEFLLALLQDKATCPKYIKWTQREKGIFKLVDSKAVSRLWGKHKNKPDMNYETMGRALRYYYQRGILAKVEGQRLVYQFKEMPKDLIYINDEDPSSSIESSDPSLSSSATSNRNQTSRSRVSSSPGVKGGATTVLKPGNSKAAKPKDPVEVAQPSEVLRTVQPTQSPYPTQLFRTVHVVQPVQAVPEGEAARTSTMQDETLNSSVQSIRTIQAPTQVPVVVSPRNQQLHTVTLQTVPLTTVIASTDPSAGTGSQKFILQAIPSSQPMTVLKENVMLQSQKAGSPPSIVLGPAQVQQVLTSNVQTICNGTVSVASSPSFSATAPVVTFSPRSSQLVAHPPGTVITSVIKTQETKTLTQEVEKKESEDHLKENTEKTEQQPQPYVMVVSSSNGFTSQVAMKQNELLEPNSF
HSF1, sequence (Q00613 whole entry): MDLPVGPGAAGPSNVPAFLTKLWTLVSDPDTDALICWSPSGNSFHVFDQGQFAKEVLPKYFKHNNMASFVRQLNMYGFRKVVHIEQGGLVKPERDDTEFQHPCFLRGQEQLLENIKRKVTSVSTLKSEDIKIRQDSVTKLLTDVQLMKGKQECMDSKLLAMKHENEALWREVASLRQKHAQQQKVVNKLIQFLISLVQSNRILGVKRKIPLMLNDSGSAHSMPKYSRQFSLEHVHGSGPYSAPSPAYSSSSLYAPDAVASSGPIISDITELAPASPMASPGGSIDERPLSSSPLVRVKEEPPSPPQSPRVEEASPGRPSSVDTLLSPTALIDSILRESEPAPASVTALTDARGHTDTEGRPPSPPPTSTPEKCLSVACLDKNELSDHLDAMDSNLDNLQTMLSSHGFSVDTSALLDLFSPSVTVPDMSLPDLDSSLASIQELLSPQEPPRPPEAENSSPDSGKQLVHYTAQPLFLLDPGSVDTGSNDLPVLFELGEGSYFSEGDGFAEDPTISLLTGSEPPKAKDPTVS
ETV1, sequence (P50549 whole entry): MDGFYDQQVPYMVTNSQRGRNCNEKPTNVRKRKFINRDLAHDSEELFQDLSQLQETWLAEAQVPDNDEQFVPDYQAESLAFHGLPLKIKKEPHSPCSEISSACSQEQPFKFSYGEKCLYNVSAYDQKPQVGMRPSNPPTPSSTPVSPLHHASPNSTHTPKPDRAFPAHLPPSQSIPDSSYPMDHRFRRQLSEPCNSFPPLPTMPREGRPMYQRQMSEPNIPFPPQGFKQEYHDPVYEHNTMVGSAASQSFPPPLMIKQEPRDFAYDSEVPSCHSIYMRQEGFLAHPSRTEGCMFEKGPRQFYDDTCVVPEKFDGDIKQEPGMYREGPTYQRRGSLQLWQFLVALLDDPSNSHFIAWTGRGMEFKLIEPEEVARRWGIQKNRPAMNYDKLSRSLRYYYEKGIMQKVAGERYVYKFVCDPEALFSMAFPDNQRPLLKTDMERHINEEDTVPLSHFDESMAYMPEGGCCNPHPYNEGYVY
ETV5, sequence (P41161 whole entry): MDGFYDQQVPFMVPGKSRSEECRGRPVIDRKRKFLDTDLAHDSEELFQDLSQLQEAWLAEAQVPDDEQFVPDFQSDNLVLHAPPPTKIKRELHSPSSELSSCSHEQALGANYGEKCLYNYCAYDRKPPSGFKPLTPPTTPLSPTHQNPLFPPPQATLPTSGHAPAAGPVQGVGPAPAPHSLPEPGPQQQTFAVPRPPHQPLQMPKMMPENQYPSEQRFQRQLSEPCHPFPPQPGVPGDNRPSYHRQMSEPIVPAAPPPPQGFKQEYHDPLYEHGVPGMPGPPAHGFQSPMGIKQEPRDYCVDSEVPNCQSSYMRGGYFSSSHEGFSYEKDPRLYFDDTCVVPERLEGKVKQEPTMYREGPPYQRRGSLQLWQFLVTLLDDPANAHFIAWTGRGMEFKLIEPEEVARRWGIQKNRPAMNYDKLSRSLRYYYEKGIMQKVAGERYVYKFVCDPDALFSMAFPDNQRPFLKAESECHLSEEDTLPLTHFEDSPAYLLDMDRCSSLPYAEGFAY
CRX, sequence (O43186 whole entry): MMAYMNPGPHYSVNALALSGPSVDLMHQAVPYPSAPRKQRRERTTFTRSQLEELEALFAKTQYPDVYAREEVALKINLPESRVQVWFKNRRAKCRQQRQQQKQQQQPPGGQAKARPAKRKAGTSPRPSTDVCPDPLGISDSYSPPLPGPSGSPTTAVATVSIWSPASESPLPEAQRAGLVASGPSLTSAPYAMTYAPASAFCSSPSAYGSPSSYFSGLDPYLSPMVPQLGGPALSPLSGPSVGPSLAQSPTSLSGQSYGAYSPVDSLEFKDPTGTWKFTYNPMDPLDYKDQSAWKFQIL
ELF4, sequence (Q99607 whole entry): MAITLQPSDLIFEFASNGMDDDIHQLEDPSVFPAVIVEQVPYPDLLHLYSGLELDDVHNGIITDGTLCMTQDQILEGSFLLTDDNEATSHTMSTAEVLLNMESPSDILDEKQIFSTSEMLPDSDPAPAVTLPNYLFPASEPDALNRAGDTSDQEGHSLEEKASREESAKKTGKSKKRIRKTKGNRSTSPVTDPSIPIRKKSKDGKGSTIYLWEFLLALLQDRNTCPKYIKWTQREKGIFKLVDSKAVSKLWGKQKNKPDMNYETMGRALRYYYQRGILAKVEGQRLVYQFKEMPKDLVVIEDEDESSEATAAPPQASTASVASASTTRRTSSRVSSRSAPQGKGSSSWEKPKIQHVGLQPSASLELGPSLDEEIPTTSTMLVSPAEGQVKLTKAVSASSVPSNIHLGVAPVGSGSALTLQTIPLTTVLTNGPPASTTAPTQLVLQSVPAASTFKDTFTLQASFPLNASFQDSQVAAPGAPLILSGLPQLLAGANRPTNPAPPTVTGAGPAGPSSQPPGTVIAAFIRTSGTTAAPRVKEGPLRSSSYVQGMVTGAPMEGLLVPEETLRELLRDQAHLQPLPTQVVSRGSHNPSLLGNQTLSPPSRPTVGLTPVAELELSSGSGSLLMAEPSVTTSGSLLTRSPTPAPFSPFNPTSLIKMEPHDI

In the case of GAATCT, the binding signal is 1.03 fold enrichment (6-mer frequency, TF over GST control) with FLI1; 1.15 fold enrichment (6-mer frequency, TF over GST control) with GABPA; 1.04 fold enrichment (6-mer frequency, TF over GST control) in the test with ERG; 1.04 fold enrichment (6-mer frequency, TF over GST control) with ELF1; 1.06 fold enrichment (6-mer frequency, TF over GST control) with EHF; 1.07 fold enrichment (6-mer frequency, TF over GST control) in the test with SPI1. The binding signal is 1.1 fold enrichment (6-mer frequency, TF over GST control) with SPIB; 1.08 fold enrichment (6-mer frequency, TF over GST control) with ELK3; 1.03 fold enrichment (6-mer frequency, TF over GST control) in the test with FEV; 1.13 fold enrichment (6-mer frequency, TF over GST control) in the test with ETV5; 1.76 fold enrichment (6-mer frequency, TF over GST control) in the test with HSF1; 1.05 fold enrichment (6-mer frequency, TF over GST control) with SPIC. For the same sequence, the binding signal with ELF4 was 1.07 fold enrichment (6-mer frequency, TF over GST control); with ELK4, 1.08 fold enrichment (6-mer frequency, TF over GST control); with ETV2, 1.2 fold enrichment (6-mer frequency, TF over GST control); in the test with ELF3, 1.03 fold enrichment (6-mer frequency, TF over GST control); with CRX, 1.21 fold enrichment (6-mer frequency, TF over GST control); with ETV1, 1.08 fold enrichment (6-mer frequency, TF over GST control).
